Results on 51 compounds are retold here after PubChem BioAssay AID686979 (National Center for Advancing Translational Sciences (NCATS), 2013).

About 50,000 (12%) of roughly 420,000 compounds were called active. Another 26% or so got no clear call; they are omitted. The sample holds actives, similar compounds and a random draw of the others, so the mix is not that of the screen. Unmarked numbers belong to inactive results. Calls come from the whole dose curve; as a rule, active = well fitted inhibition curve with a large enough effect; inconclusive = small, poorly fitted or top-dose-only effect; inactive = flat fitted curve, though single readings scatter.
% is set by controls: 0 for no effect and ±100 for the full control effect; potency is the fitted concentration of half-maximal effect.

The nature of the experiment: qHTS for Inhibitors of human tyrosyl-DNA phosphodiesterase 1 (TDP1): qHTS in cells in presence of CPT. Note: nearly all actives have a fitted effect of over 55% in size. Particulars: chicken DT40 Tdp1-/-;hTDP1 cells + 20 nM CPT, ATP luminescence, 48 h; series mostly up to 46.2 µM; activity change, negative = growth inhibition: at the top concentration. The gist of the method: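 Chicken DT40 Tdp1-/- cells complemented with human TDP1, 400 cells/well, exposed to compounds plus 20 nM camptothecin for at least 48 h at 37 C; viability read as ATP content by CellTiter-Glo luminescence.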
Background: In qHTS, concentration-response curves come from the screen itself.
In the case of `CCN(CC)S(=O)(=O)c1ccc(NC(=O)CN(c2cccc(F)c2)S(C)(=O)=O)cc1`, the “activity change, negative = growth inhibition” value was -21.7%. Same read-out and setting: as for `Cc1ccc(C)c(N2CCN(C(=O)CCc3c(C)nc4c(c3C)c(=O)n(C)c(=O)n4C)CC2)c1`, the figure is -1.63%. The same measure, in the same setting: as for `CCOC(=O)c1sc2nc(C)[nH]c(=O)c2c1C`, the figure is 0.124%; as for `COc1ccc(NC(=O)CCNC(=O)Cn2cnc3sc4c(c3c2=O)CCCC4)cc1OC`, -5.97%. The same measure, in the same setting: as for `O=C(Nc1cc(Cl)ccc1N1CCOCC1)c1ccc(N2CCCC2=O)cc1`, the figure is -12.9%. As for `Brc1cccc[n+]1Cc1cccc(C[n+]2ccccc2Br)c1`, the Potency is 12.6 µM (active). On to `Cc1cccc(C(=O)Nc2ccc(C(=O)/C=C/c3cccs3)cc2)c1`, for which the Potency is 16.4 µM (active). On to `CCC(C)NC(=O)C1c2ccccc2C(=O)N1Cc1ccccc1` (stereo unspecified), for which the “activity change, negative = growth inhibition” value was -9.45%. Take `Cc1ccc(C23CC4CC(CC(C(=O)NCC(=O)O)(C4)C2)C3)cc1`: the “activity change, negative = growth inhibition” value is -0.354%. For the compound `COc1ccc(-c2cc(C(=O)N3CCN(c4ccc(F)cc4)CC3)no2)cc1`, the “activity change, negative = growth inhibition” value is -2.11%. On the same count and under the same terms, to `CCOc1ccc(CC(=O)NCCS(=O)(=O)N2CCN(c3ccccc3)CC2)cc1` belongs -20.6%. The same measure, in the same setting: to `CSc1ccccc1OCc1cc(C(=O)N2C[C@H]3CC[C@H]2C3)no1` belongs -14.9%. The same measure, in the same setting: to `O=C(NCCN1CCCC(O)C1)c1cc(COc2c(F)cccc2F)on1` (stereo unspecified) belongs -2.59%.

As for `CCCCC[C@H]1CN(C2CCCCC2)C(=O)[C@@H]1CC(=O)NCc1ccc(OC)cc1`, the Potency is 16.4 µM (active).

For the compound `O=C(CN1CCN(C(=O)c2cccc(F)c2)CC1)Nc1ccccc1F`, the “activity change, negative = growth inhibition” value is 0.779%. On the same count and under the same terms, as for `Cc1nn(Cc2ccccc2)c(C)c1CNC(=O)c1ccc(F)c(S(=O)(=O)N2CCOCC2)c1`, the figure is -13.2%.

Consider `COc1cc2nc(CN(C)Cc3ccc(F)cc3)[nH]c(=O)c2cc1OC`, for which the “activity change, negative = growth inhibition” value is -27.7%. Same read-out and setting: as for `O=C(/C=C/c1cccc([N+](=O)[O-])c1)NCCSCc1ccco1`, the figure is -16.6%; as for `CC(=O)c1ccc(NC(=O)Cn2c(=O)oc3ccccc32)cc1`, -7.78%; as for `CCOc1ccc(/C(O)=C2\C(=O)C(=O)N(c3ccc(OC)cc3)C2c2ccccc2[N+](=O)[O-])cc1` (stereo unspecified), -12.9%. On to `CC1(C(=O)Nc2cccc3c2CCCC3)CCN1C(=O)C1(c2ccccc2)CC1` (stereo unspecified), for which the Potency is 16.4 µM (active). As to `O=C(OCc1cn([C@@H]2C[C@H](c3ccc(Cl)cc3)N(Cc3cccs3)C[C@H]2O)nn1)c1ccccc1`, the “activity change, negative = growth inhibition” value was -3.26%. Same read-out and setting: as for `COC(=O)c1c(C)[nH]c(C(=O)NCCc2ccc(S(N)(=O)=O)cc2)c1C`, the figure is -0.0885%; as for `Cc1ccc(C(=O)N2CC(=O)Nc3ccccc32)o1`, -0.865%; as for `O=C1NC(CC(=O)N2CCC(n3c(C4CCC4)nc4cccnc43)CC2)c2ccccc21` (stereo unspecified), -6.43% [at 9.04 µM].

For the compound `CC(=O)Nc1ccc(-c2cn3cccnc3n2)cc1`, the “activity change, negative = growth inhibition” value is -9.08%.

For the compound `CCN(Cc1ccccc1)Cc1c(O)ccc2c(=O)c(-c3ccc(Cl)cc3Cl)coc12`, the “activity change, negative = growth inhibition” value was 0.932%.

Take `CC(NC(=O)CCc1cn(Cc2ccccc2Cl)c2ccccc12)c1ccccc1` (stereo unspecified): the Potency is 20.6 µM (active).

With `COc1cccc2c1C(=O)c1c(O)c3c(c(O)c1C2=O)CC(O)(C(C)=NNC(=O)c1ccc(Cl)c(Cl)c1)CC3OC1CC(N)C(O)C(C)O1` (stereo unspecified), the Potency is 0.164 µM (active). `Cc1cc(NC(=O)COC(=O)/C=C/c2ccc(C)o2)no1`: the “activity change, negative = growth inhibition” value is -3.15%. Still for that read-out and setting: to `CN(C)/C=C(\C#N)C(=O)c1cccnc1Oc1ccc(F)cc1F` belongs -19.9%. Still for that read-out and setting: as for `COc1ccc(Nc2cc(=O)n(-c3ccccc3)c3c2c(=O)n(C)c(=O)n3C)cc1`, the figure is 16%; as for `CCc1nc2ccc(C(=O)N3CCN(S(=O)(=O)CC)CC3)cn2c1N(C=O)CCC(C)C`, -12.8%. For `NNC(=O)C1CCCn2c1nc1sc3c(c1c2=O)CCCC3` (stereo unspecified), the “activity change, negative = growth inhibition” value was 8.97%.

Consider `COc1cc(OC)cc(C2=Cc3ccccc3C(CC(=O)c3ccco3)N2c2ccc(-c3cnc(OC)nc3)cc2)c1` (stereo unspecified), for which the “activity change, negative = growth inhibition” value was -28.8%. In the case of `COc1ccc(COC(=O)NC(C(=O)O)c2ccccc2)cc1` (stereo unspecified), the “activity change, negative = growth inhibition” value is -17%. Same read-out and setting: to `O=C(Nc1ccccc1)/C(=C\c1ccco1)NC(=O)c1ccco1` belongs -12.4%. As for `Cc1ccc2oc(=O)c3cnn(CC(=O)N4CCN(c5ccccn5)CC4)c3c2c1`, the “activity change, negative = growth inhibition” value is -12.3%. The same measure, in the same setting: as for `COc1cccc(NC(=O)CN(C)C(=O)CSCc2nc3scc(-c4cccs4)c3c(=O)[nH]2)c1`, the figure is -4.16%; as for `O=C(Nc1ccccc1Cl)N1CCC(CN2CCCCC2)CC1`, -22.8%. Same read-out and setting: to `Cc1cc(C)cc(N(CC(=O)NC2CCCC2)C(=O)CCC(=O)Nc2nccs2)c1` belongs 0.0142%; to `CCOC(=O)C(Sc1ncc(C#N)c(N)n1)C(C)C` (stereo unspecified), -28%. As to `O=C(Nc1cccc(S(=O)(=O)N2CCCCC2)c1)c1ccc2c(c1)OCO2`, the Potency is 25.9 µM (active). As for `CNc1ccc(-c2nc(-c3ccco3)no2)cc1[N+](=O)[O-]`, the “activity change, negative = growth inhibition” value was -19.2%. In the case of `CCC(C)[C@H](NC(=O)N1CCn2c1nc1ccccc12)C(=O)NCc1ccc(OC)cc1` (stereo partly specified), the Potency is 20.6 µM (active). On to `CCc1ccc(C2CC(=O)c3c([nH]c(C(=O)OCc4ccc(C)cc4)c3C)C2)cc1` (stereo unspecified), for which the Potency is 6.51 µM (active). In the case of `COCCn1c(=O)c(CCc2ccccc2)nc2cnc(N3CCNCC3)nc21`, the “activity change, negative = growth inhibition” value is -6.9%. Turning to `COc1cc(C(=O)Nc2cc(C(F)(F)F)ccc2N2CCOCC2)ccc1O`, the “activity change, negative = growth inhibition” value was -4.87%. As to `Cc1ccc(-c2onc(C)c2C)cc1S(=O)(=O)Nc1ccccn1`, the “activity change, negative = growth inhibition” value was -17.1%. Turning to `COc1ccc(-c2cc(C(=O)N(C)CC(=O)Nc3ccccc3Cl)c3ccccc3n2)cc1OC`, the Potency is 20.6 µM (active). Consider `COc1ccc(/C=C/C(=O)c2cc(Br)ccc(=O)c2O)cc1`, for which the Potency is 14.6 µM (active).
